Measured values as given in PubChem BioAssay (NCATS).
Results filed as inconclusive are left out. Calls of active or inactive are those of the source. The call rests on the fitted dose curve; in most records, active means well fitted cell-killing curve with a large enough effect; inconclusive means small, poorly fitted or top-dose-only effect; inactive means flat fitted curve, though single readings scatter.

assay: Quantitative highthroughput screen to assess conditional lethalithy of P12 Ichikawa cells grown in Human Plasma-Like Medium with dialyzed fetal bovine serum (HPLM+ds) (AID 1963879); conditions: ATP luminescence, 48 h; Potency: viability; series mostly up to 45.8 µM; viability: at the top concentration; further: nearly all actives have a fitted effect of over 35% in size
Description: Assay Provider: Jason Cantor Ph.D.
Department of Biochemistry
University of Wisconsin-Madison, Madison, WI, USA
Chemical screening studies have identified drug sensitivities across hundreds of cancer cell lines but most putative therapeutics fail to translate. Discovery and development of drug candidates in models that more accurately reflect nutrient levels in human blood is a major challenge. Here we performed high-throughput screens in conventional versus Human Plasma-Like Medium (HPLM) to identify compounds that were "missed" when screening using the artificial culture condition. Sets of conditional anticancer compounds spanned phases of clinical development and included non-oncology drugs were assessed. […] We also traced conditional phenotypes for several chemotherapeutics to availability of HPLM-specific metabolites and confirmed others for compounds whose reported targets are encoded by nonessential genes. Our findings establish generalizable strategies for exploiting conditional lethality in HPLM to reveal therapeutic candidates and mechanisms of action in cancer cells.
Described herein are the results of each viability screens against three cell lines: NOMO1 (an acute myeloid leukemia cell line); P12-Ichikawa (a T-cell acute lymphoblastic leukemia); and SEM (a B-cell ALL). Each assay was screened using 3 different cell culture media: homemade human plasma-Like medium with 10% dialyzed fetal bovine serum (HPLM+ds); RPMI1640 with 10% untreated FBS and 5mM glucose (RPMI+s); and RPMI1640 with 10% dialyzed fetal bovine serum and 5 mM glucose (RPMI+ds).
PROTOCOL TABLE (as described by Inglese J, Shamu CE and Guy RK. 2007)
SEQUENCE No. (e.g., 1, 2, 3, etc.); […] (e.g., Cells, Incubation, Reagent, etc.); VALUE and DESCRIPTION.
1; Cells; 5 uL; white, solid bottom 1536-well Greiner assay plate.
2; Compounds; 23 nL; Kalypsis pin tool (Wako USA) equipped with a 1536-well pin head to transfer to the assay plates.
3; Incubation; 48 hours; 37C incubation.
4; Reagent; 3 uL; CellTiter Glo (Promega).
5; Incubation; 5 min, room temperature
6; Detection; Luminescence, Viewlux PerkinElmer.
NOTES (numbers refer to Sequence numbers above)
1. Briefly, 5 ul of cell reagent was dispensed using a Multidrop Combi Dispenser. The NOMO1 and SEM cells were plated at 500 cells/well and the P12-Ichikawa line at 1000 cells/well.
2. After seeding the cells, 23 nL of MIPE 4.1 library compounds (in DMSO) were added to each plate using a Kalypsys 1536 Pintool dispenser. Bortezomib at final concentration of […] and DMSO were added to each plate as positive and negative controls respectively. For each screen, MIPE 4.1 compounds were added over an eleven-point concentration range […] in 3-fold dilutions.
3. Each plate was covered with a stainless steel gasketed lid to prevent evaporation and incubated for 48 hour at 37C, 95% relative humidity, and 5% CO2.
4-5. Three microliter CellTilter-GloTM luminescent substrate mix (Promega) reagent was added to the assay plate and incubated at room temperature for 5 min.
6. The luminescence signal was measured using a ViewLux (PerkinElmer) multiplate reader with a 2 second exposure time per plate. Data for each compound were normalized as percent viability such that measurements for DMSO and the empty well controls in each plate were defined as 100% and 0%, respectively.
Potency means the concentration at half of the fitted maximal effect.

**Q.** Which “viability” value does the source give for `CC(=O)N(C)c1cccc(-c2ccnc3c(C(=O)c4cccs4)cnn23)c1` here?
**A.** 94.7% (inactive)

**Q.** Which “viability” value does the source give for `COC(=O)[C@@H](N)CCCN=C(N)N[N+](=O)[O-]` here?
**A.** 109% (inactive)

**Q.** With `CC=C(C)C(=O)O[C@H]1C(C)=C2[C@@H]3OC(=O)[C@@](C)(O)[C@@]3(O)[C@@H](OC(=O)CCC)C[C@](C)(OC(C)=O)[C@@H]2[C@@H]1OC(=O)CCCCCCC` as the compound, how does the Potency read?
**A.** 0.118 µM (active)

**Q.** For `C[C@]12CC[C@H](O)CC1=CC[C@H]1[C@H]3CCC(=O)[C@@]3(C)CC[C@@H]12`, which “viability” value is on record?
**A.** 97.1% (inactive)

**Q.** For `Cn1c(CCCC(=O)O)nc2cc(N(CCCl)CCCl)ccc21`, which “viability” value is on record?
**A.** 91.6% (inactive)

**Q.** Which “viability” value does the source give for `C#CCN(C)[C@H](C)Cc1ccccc1` here?
**A.** 102% (inactive)

**Q.** For `COc1ccc(C(=O)c2c(C)n(CCN3CCOCC3)c3ccccc23)cc1`, which “viability” value is on record?
**A.** 106% (inactive)

**Q.** With `O=C1C=CC[C@@H]2[C@H]3CCCN4CCC[C@@H](CN12)[C@@H]34` as the compound, how does the “viability” value read?
**A.** 95.4% (inactive)

**Q.** For `CCOC(=O)c1c(C(C#N)=CN)c2ccc(Cl)c(Cl)c2n1C`, which “viability” value is on record?
**A.** 99.3% (inactive)

**Q.** For `CN1C(=O)CCS(=O)(=O)C1c1ccc(Cl)cc1` (stereo not given), which “viability” value is on record?
**A.** 97.3% (inactive)

**Q.** With `CN1CCN(c2ccc([N+](=O)[O-])c3no[n+]([O-])c23)CC1` as the compound, how does the “viability” value read?
**A.** 90.8% (inactive)

**Q.** For `C[C@]12CCC(=O)C(O)=C1CC[C@@H]1[C@H]3CCC(=O)[C@@]3(C)CC[C@@H]12`, which “viability” value is on record?
**A.** 97.7% (inactive)

**Q.** For `CN[C@@H]1Cc2cccc3[nH]c(=O)n(c23)C1`, which “viability” value is on record?
**A.** 101% (inactive)

**Q.** For `Cc1c(C(=O)Nc2cccc(C(F)(F)F)c2)cc(-c2ccccc2)n1CCCN1CCOCC1`, which “viability” value is on record?
**A.** 80.3% (inactive)

**Q.** For `CC(=CCCC1=CCC(C2=CC(=O)OC2O)OC1O)CCC1=C(C)CCCC1(C)C` (stereo not given), which “viability” value is on record?
**A.** 102% (inactive)

**Q.** Which “viability” value does the source give for `C[C@]12CC[C@H]3[C@@H](CCC4=CC(=O)CC[C@@]43C)[C@H]1CC[C@H]2OC(=O)CCC1CCCC1` here?
**A.** 105% (inactive)

**Q.** With `CC(C)(C)c1cc(C=C(C#N)C#N)cc(Br)c1O` as the compound, how does the “viability” value read?
**A.** 90.6% (inactive)

**Q.** For `Cc1cccc(C)c1NC(=O)CN1CCCC1=O`, which “viability” value is on record?
**A.** 99.4% (inactive)

**Q.** With `COC[C@H]1OC(=O)c2coc3c2[C@@]1(C)C1=C(C3=O)C2CCC(=O)[C@@]2(C)C[C@H]1OC(C)=O` (stereo not given in full) as the compound, how does the “viability” value read?
**A.** 99% (inactive)

**Q.** Which “viability” value does the source give for `CCCC(C)(COC(N)=O)COC(=O)NC(C)C` (stereo not given) here?
**A.** 93.2% (inactive)

**Q.** With `CC(=Cc1csc(C)n1)[C@@H]1C[C@H]2O[C@@H]2CCC[C@H](C)[C@@H](O)[C@@H](C)C(=O)C(C)(C)[C@@H](O)CC(=O)O1` as the compound, how does the “viability” value read?
**A.** 21.8% (inactive)

**Q.** For `C=C(C)[C@H]1Cc2c(ccc3c2O[C@@H]2COc4cc(OC)c(OC)cc4[C@@H]2C3=O)O1`, which Potency is on record?
**A.** 3.72 µM (active)

**Q.** For `CC(N[C@H]1C[C@H]1c1ccccc1)c1ccc2c(c1)OCCO2` (stereo not given in full), which “viability” value is on record?
**A.** 97.7% (inactive)

**Q.** With `Clc1ccccc1C(c1ccccc1)(c1ccccc1)n1cccn1` as the compound, how does the “viability” value read?
**A.** 102% (inactive)

**Q.** With `COc1ccc2c(c[n+](C)c3c4cc5c(cc4ccc23)OCO5)c1OC` as the compound, how does the Potency read?
**A.** 16.6 µM (active)

**Q.** With `C=C[C@@H]1CN2CCC1C[C@H]2[C@H](O)c1ccnc2ccccc12` (stereo not given in full) as the compound, how does the “viability” value read?
**A.** 86.5% (inactive)

**Q.** For `COc1ccc(C(CN(C)C)C2(O)CCCCC2)cc1` (stereo not given), which “viability” value is on record?
**A.** 109% (inactive)

**Q.** Which “viability” value does the source give for `CC[C@@H](C(N)=O)N1CCCC1=O` here?
**A.** 99.8% (inactive)

**Q.** Which Potency does the source give for `CC(C)(O)C=CC(=O)[C@](C)(O)[C@H]1[C@H](O)C[C@]2(C)[C@@H]3CC=C4[C@@H](C=C(O)C(=O)C4(C)C)[C@]3(C)C(=O)C[C@@]12C` here?
**A.** 0.166 µM (active)

**Q.** For `CC1=C(O)C(=O)C=C2C1=CC=C1[C@@]2(C)CC[C@@]2(C)[C@@H]3C[C@](C)(C(=O)O)CC[C@]3(C)CC[C@]12C`, which Potency is on record?
**A.** 5.9 µM (active)

**Q.** With `C[C@@H]1O[C@@H](O[C@@H]2C=C3CC[C@@H]4[C@@H](CC[C@]5(C)[C@H](c6ccc(=O)oc6)CC[C@@]45O)[C@@]3(C)CC2)[C@H](O)[C@H](O)[C@H]1O` as the compound, how does the Potency read?
**A.** 0.0209 µM (active)

**Q.** For `COc1ccc(C(=O)c2c(C)n(CCN3CCOCC3)c3cc(I)ccc23)cc1`, which Potency is on record?
**A.** 4.18 µM (active)

**Q.** With `CC(C)N(CCNC(=O)CN1CCCC1=O)C(C)C` as the compound, how does the “viability” value read?
**A.** 96.7% (inactive)

**Q.** With `CCOP(=O)(OCC)C(C)NC(=O)N(CCCl)N=O` (stereo not given) as the compound, how does the “viability” value read?
**A.** 110% (inactive)

**Q.** With `C#CC1(O)CCC2C3CCC4=CC(=O)CCC4(C)C3CCC21C` (stereo not given) as the compound, how does the “viability” value read?
**A.** 109% (inactive)

**Q.** Which “viability” value does the source give for `C[C@](O)(COc1ccc(C#N)cc1)C(=O)Nc1ccc(C#N)c(C(F)(F)F)c1` here?
**A.** 103% (inactive)

**Q.** For `COc1cc(OC)c(OC)cc1C=O`, which “viability” value is on record?
**A.** 111% (inactive)

**Q.** With `CCOC(=O)c1cncn1[C@H](C)c1ccccc1` as the compound, how does the “viability” value read?
**A.** 97.4% (inactive)

**Q.** For `NC1=NC(=O)N2CC12` (stereo not given), which Potency is on record?
**A.** 7.43 µM (active)

**Q.** Which “viability” value does the source give for `COc1cccc2c1[C@]13CCN(CC4CC4)[C@H](C2)[C@]1(OC)CCC(=O)C3` here?
**A.** 96.4% (inactive)
